Assay results published in ChEMBL document CHEMBL3433997, “St. Jude Leishmania screening dataset” (2016).

Key:
Format in all cases: functional
[1] = target: Solute carrier family 2, facilitated glucose transporter member 1 (Homo sapiens) (UniProt P11166); assay: ST_JUDE_LEISH: Cytotoxicity at 2uM final concentration against transgenic Leishmania Mexicana promastigotes LmGLUT1 that are glucose transport deficient and complemented with the human glucose transporter GLUT1. Activity is measured by DNA content using SYBR green in vitro
[2] = target: Hexose transporter 1 (Plasmodium falciparum) (UniProt O97467); assay: ST_JUDE_LEISH: Cytotoxicity at 2uM final concentration against transgenic Leishmania Mexicana promastigotes LmPfHT that are glucose transport deficient and complemented with the Plasmodium falciparum hexose transporter. Activity is measured by DNA content using SYBR green in vitro
[3] = target: Glucose transporter (Leishmania mexicana) (UniProt O61059); assay: ST_JUDE_LEISH: Cytotoxicity at 2uM final concentration against transgenic Leishmania Mexicana promastigotes LmGT2 that are glucose transport deficient and complemented with the L. Mexicana glucose transporter 2. Activity is measured by DNA content using SYBR green in vitro

Sequence of Solute carrier family 2, facilitated glucose transporter member 1 (Homo sapiens) (P11166 whole entry): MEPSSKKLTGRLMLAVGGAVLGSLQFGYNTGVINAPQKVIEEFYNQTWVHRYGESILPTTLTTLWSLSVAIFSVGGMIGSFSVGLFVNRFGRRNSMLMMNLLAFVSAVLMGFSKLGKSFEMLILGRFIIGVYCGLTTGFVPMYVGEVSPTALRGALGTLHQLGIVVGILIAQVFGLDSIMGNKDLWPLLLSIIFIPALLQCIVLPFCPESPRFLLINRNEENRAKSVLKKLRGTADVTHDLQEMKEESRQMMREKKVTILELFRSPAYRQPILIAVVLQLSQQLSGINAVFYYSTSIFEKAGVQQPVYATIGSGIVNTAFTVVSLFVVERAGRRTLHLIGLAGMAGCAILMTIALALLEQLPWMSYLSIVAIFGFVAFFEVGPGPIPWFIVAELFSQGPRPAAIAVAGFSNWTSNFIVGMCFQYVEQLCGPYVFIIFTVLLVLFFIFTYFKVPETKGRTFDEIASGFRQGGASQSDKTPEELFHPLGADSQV

Structure (SMILES)	inhibition [1] [%]	inhibition [2] [%]	inhibition [3] [%]
COc1ccc(OC)c(NC(=O)CSc2nc(-c3ccccc3Cl)ns2)c1	0.9	0.98	-1.15
O=C(Nc1cccc(-c2ccc(-c3nc4cc(F)ccc4[nH]3)cc2)c1)Nc1ccc(F)c(F)c1F	2.86	4.09	-1.44
CC(C)C[C@@H](C(=O)N[C@H](C(=O)Nc1nccs1)C(C)(C)C)[C@H](CCC(F)(F)F)N(O)C=O	4.27	6.41	4.07
CCOC(=O)CCc1cc(F)c(F)c(OC[C@H](O)CNC(C)(C)C(O)c2ccc3ccccc3c2)c1 (stereo partly specified)	0.06	0.61	0.21
O=C(Nc1ccc(Cl)cc1)Nc1cccc(-c2cc(CNCCc3ccccc3)oc2-c2ccncc2)c1	5.78	2.56	3.77
Cc1ccc2cc(NC(=O)CCCCCCCON3C(N)=NC(N)=NC34CCCCC4)ccc2n1	-1.59	0.8	0.83
CN(C(=O)/C=C/c1ccccc1F)C1CCN(CCCCCNC(=O)/C=C/c2ccc(Cl)c(Cl)c2)CC1	5.19	4.23	5.34
O=C1C(c2ccccc2)=C(Nc2cccc(OC(F)(F)C(F)F)c2)c2ccccc21	5.8	4.03	1.33
OCc1ccc2nc3c(cc2c1)-c1cccc2cccc-3c12	3.6	1.82	2.11
CC(C)(C)c1cc(C(=O)N2CCC(c3ccccn3)CC2)n(Cc2ccccc2)n1	0.22	1.08	-0.6
COc1ccc(CNC2Cc3ccccc3C2)cc1-c1ccc(S(=O)(=O)NCc2cccnc2)s1	1.92	2.48	0.3
O=C(Nc1ccc(F)cc1)c1cnc(N2CCN(c3ccncc3)CC2)c(Cl)c1	16	10.4	3.86
COc1ccc(OCCCN2CCCCC2)cc1S(=O)(=O)c1ccc(OCc2ccc(C(F)(F)F)cc2)cc1	2.4	0.01	2.1
O=C(Cc1ccccn1)Nc1cccc(-c2cccc(-c3nc4cc(C(F)(F)F)ccc4[nH]3)c2)c1	0.14	1.02	-0.1
Cc1cc(Nc2ccccc2)nc(Nc2ccccc2)n1	9.14	8.33	1.86
O=C(/C=C/c1ccccc1Cl)NC1CCC(CN2CCC(c3c[nH]c4ccncc34)CC2)CC1 (stereo unspecified)	-0.19	0.35	1.34
CC(O)C1CCCCN1C(=O)c1cccc(-c2cccc(-c3nc4ccccc4[nH]3)c2)c1 (stereo unspecified)	0.78	0.15	-0.24
